Source: PubChem BioAssay AID1347417 (National Center for Advancing Translational Sciences (NCATS), 2020)
Out of some 120,000 compounds screened, about 5,300 (4.4%) were called active. Roughly 22% stayed inconclusive and do not appear here. Calls come from the whole dose curve; as a rule, active = well fitted inhibition curve with a large enough effect; inconclusive = small, poorly fitted or top-dose-only effect; inactive = no such curve, though single readings can be large or run the other way. The full list was thinned out, with actives kept by preference.

assay: qHTS Primary assay for Inhibitors of Plasmodium falciparum Dd2 growth in vitro; note: nearly all actives have a fitted effect of over 65% in size;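 for activity, negative = inhibition: plate controls were DMSO vehicle for no effect and reference drug for full effect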; conditions: P. falciparum Dd2 growth, SYBR Green, 72 h; series mostly up to 28.9 µM; activity, negative = inhibition: at the top concentration
How it was run: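 Readout: SYBR Green fluorescence, 485 nm excitation, 535 nm emission, after ~16 h lysis at 37C. Before that, Dd2-infected red cells (2.5% hematocrit) grew 72 h with compound, 29 uM top final concentration.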
Potency is the fitted concentration of half-maximal effect.

Structure (SMILES)	activity, negative = inhibition	outcome	Potency
CCCN(CCC)CCCNC(=O)Cn1ncc2c3ccccc3n(Cc3ccccc3)c2c1=O			5.01 µM (active)
O=C(CC1=C2CCCCC2NC1=O)Nc1ccccc1F (stereo not given)		inactive	
COc1cccc(CN2Cc3nc(Nc4cccc(F)c4)ccc3OCC2=O)c1	-23.1% [at 44.1 µM] (inactive)		
O=C(c1ccccc1)N1CCOc2ccc(CN3CCc4ccccc4C3)cc2C1			7.94 µM (active)
Cc1nn(C)c(C)c1S(=O)(=O)N1CCC(c2noc(-c3ccccc3)n2)C1 (stereo not given)	8.68% [at 5.79 µM] (inactive)		
COc1cccc([S+](=O)([O-])N2CCCC3(CC(c4cccc(C(F)(F)F)c4)=NO3)C2)c1 (stereo not given)	1.81% (inactive)		
COc1ccc(-c2cc([C@H]3CN4CC[C@H]3C[C@@H]4CNS(=O)(=O)Cc3ccccc3)n(C)n2)cc1OC			11.2 µM (active)
C=C[C@H]1CN2CC[C@H]1C[C@@H]2CNCc1ccc(C(F)(F)F)cc1			2.24 µM (active)
CCN1C(=O)CCN(C(=O)c2cnn(C)c2)CC12CCOCC2	8.57% (inactive)		
CCc1ccc(NC(=O)c2cc(S(=O)(=O)NC3CCCCCC3)ccc2F)cc1			7.94 µM (active)
Cc1ccccc1CNC(=O)c1ccc(NC(=O)N2CCCCc3ccccc32)cc1	48% (inactive)		
Clc1ccc(-c2nnc3n2CCN(Cc2cccc4ccccc24)C3)cc1	5.45% (inactive)		
COCCn1ncc(N2CCC(C(=O)NCc3ccc(C)o3)C2)cc1=O (stereo not given)	-20.4% (inactive)		
COc1nccnc1NC1CCN(C(=O)CCc2c(C)noc2C)CC1	30.5% [at 5.79 µM] (inactive)		
Cn1cc(CNC(=O)C[C@@H]2C[C@H]3O[C@H](CNC4CCCC4)[C@@H](O)[C@H]3O2)cn1		inactive [at 44.1 µM]	
CCCn1c2ccccc2c2cnn(CC(=O)N(CC)c3cc(C)ccc3C)c(=O)c21	28.1% (inactive)		
COc1ccc(OC)c(-c2noc(N3CCN(c4cc(Cl)ccc4C)CC3)n2)c1			8.91 µM (active)
O=[S+]1([O-])NCC2(CCCN(Cc3ccncc3)C2)Oc2ncccc21 (stereo not given)	116% (inactive)		
CCc1ccccc1NC(=O)c1cnn(-c2ccc(F)cc2)c1C1CCNCC1	-14% (inactive)		
Cc1ccc(NC(=O)N2CCc3[nH]c4ccc(F)cc4c3C2)cc1C	-6.52% (inactive)		
CN1Cc2c(cc(N3CCOCC3)nc2-c2cccc(F)c2)C1=O		inactive [at 44.1 µM]	
O=C(NCC1(COc2cccnc2)C[C@@H](O)[C@@H](O)C1)C1CCCC1 (stereo not given in full)		inactive	
CCOc1ccc(C(=O)N2CCCC(c3noc(COC)n3)C2)cc1 (stereo not given)	57% (inactive)		
COc1ccc(-c2cc3nc4c(c(=O)n3[nH]2)CN(C(=O)c2ccc(C)nc2)CC4)cc1	-16.8% [at 5.79 µM] (inactive)		
N#Cc1ccc(S(=O)(=O)NC2CCc3nn(CC4CC4)c(=O)n3CC2)cc1 (stereo not given)	5.54% (inactive)		
Cc1nnc(N2CCCC(C(=O)NCCN(C)C)C2)c2nn(-c3ccccc3)c(C)c12 (stereo not given)	-14.9% (inactive)		
COC1C(=O)N(c2cccc(F)c2)C12CCN(C(=O)NCc1ccc(C)cc1)CC2 (stereo not given)		inactive	
O=C(NCCCN1CCOCC1)C1CCN(C(=O)N2CC3CC(C2)[C@H]2CCCC(=O)N2C3)CC1 (stereo not given in full)	-15.4% (inactive)		
Cc1nnc2n1CCC(NC(=O)c1cc(CN3CCOCC3)on1)CC2 (stereo not given)		inactive	
Cc1ccccc1NC(=O)N1CCC(CCNC(=O)c2ccoc2)CC1	2.98% (inactive)		
